Test results published in PubChem BioAssay AID1259421 (Broad Institute, 2018).
Several values for one entry are separate records, joined by “and”; a condition that tells them apart may be missing. Equal values may be shown once. Hit rate of the full screen: of about 6,400 compounds, about 610 (9.5%) were called active. No stated cut-off is given here; in the data, active means activity change below about -70%; inconclusive means no clear call, values can overlap the other calls; inactive means above that. The list comes from a sample in which actives are over-represented; it also holds similar structures and randomly drawn compounds. Some compounds were tested as several samples or in several runs, with calls that do not always agree. *1 amine or outer side, *2 acyl side, *3 side chain or, on linkers, in order; H or OH if unused. Where a SMILES comes first, the peptide text is derived from it. Bridges are numbered along the chain shown (N, C = ends). [ ]: non-standard residue; d: D form. The star is where a group is joined. ξ: configuration not given here. pTerphenylCO(4''-OnC5H11) = CCCCCOc1ccc(-c2ccc(-c3ccc(C(=O)*)cc3)cc2)cc1; ξOrn(4,5-diOH) = O=C(C(CC(O)C(O)N[*:3])N[*:1])[*:2]; ξhTyr(βξ-OH,γξ-OH) = NC(C(=O)O)C(O)C(O)c1ccc(O)cc1; ξPro(3ξ-OH,4ξ-Me) = CC1CNC(C(=O)O)C1O; Heptanoyl(6-Me) = CC(C)CCCCC(=O)*; Hyp = O=C(O)[CH]1C[CH](O)CN1; ξDab = NCCC(N)C(=O)O; ξT = CC(O)C(N)C(=O)O

test: T. gondii ME49Luc in HeLa cells, luciferase assay, 72 h, no IFN-y (AID 1259421); settings: stronger effect = lower value, concentration not given here

Row | Structure (SMILES) | activity change, negative = inhibition
1 | C#Cc1cnc2[nH]c(=O)n(C(CC)CC)c2n1 | 0.376% (inactive)
2 | CCCCCOc1ccc(-c2ccc(-c3ccc(C(=O)NC4CC(O)C(O)NC(=O)C5C(O)C(C)CN5C(=O)C(C(C)O)NC(=O)C(C(O)C(O)c5ccc(O)cc5)NC(=O)C5CC(O)CN5C(=O)C(C(C)O)NC4=O)cc3)cc2)cc1 (stereo not drawn) ({pTerphenylCO(4''-OnC5H11)}-[ξOrn(4,5-diOH)]T[Hyp][ξhTyr(βξ-OH,γξ-OH)]T[ξPro(3ξ-OH,4ξ-Me)]; lactam 1-C; configuration not given here) | -6.09% (inactive)
3 | COCCOc1ccc(N2CCN(CCn3ncc4c3nc(N)n3nc(-c5ccco5)nc43)CC2)cc1 | -6.85% (inactive)
4 | CCN(CC)CCn1c(=O)c(Cc2ccc(OC)cc2)nc2ccccc21 | -5.78% (inactive)
5 | CS(=O)(=O)CCNCc1nc(-c2ccc3ncnc(Nc4ccc(OCc5cccc(F)c5)c(Cl)c4)c3c2)cs1 | -30.2% (inactive) and 30.3% (inactive)
6 | O=C(O)CN1CCN(CC(=O)O)CCN([C@H](CO)C(O)CO)CCN(CC(=O)O)CC1.[Gd] (some centres undefined) | 8% (inactive)
7 | CCCC(=O)Nc1ncnc2c1ncn2C1OC2COP(=O)(O)OC2C1OC(=O)CCC (centres undefined) | 6.24% (inactive)
8 | CO/N=C(/C(=O)N[C@@H]1C(=O)N2C(C(=O)O)=C(C[n+]3cccc4c3CCC4)CS[C@H]12)c1csc(N)n1 | 14.5% (inactive)
9 | CN1CCN(C2CCN(C(=O)Nc3cc(Oc4ccc(NC(=O)C5(C(=O)Nc6ccc(F)cc6)CC5)c(F)c4)ccn3)CC2)CC1 | -66.6% (inactive)
10 | CC(C)CC(NC(=O)OCC1c2ccccc2-c2ccccc21)C(=O)O (centres undefined) | -4.74% (inactive)
11 | Clc1ccc(COC(Cn2ccnc2)c2ccc(Cl)cc2Cl)cc1 (centres undefined) | -77.4% (active) and -87.9% (active)
12 | Cc1cc(I)ccc1Nc1c(C(=O)NOCC2CC2)cc(F)c(F)c1F | -58.9% (inactive) and -87.6% (active)
13 | CO[C@@H]1[C@@H](O[C@@H]2O[C@H](C)[C@@H](O[C@H]3C[C@@](C)(O)[C@H](O)[C@H](C)O3)[C@H](N(C)C)[C@H]2O)[C@@H](CC=O)C[C@@H](C)[C@@H](O[C@H]2CC[C@H](N(C)C)[C@@H](C)O2)/C=C/C=C/C[C@H](C)OC(=O)C[C@H]1O | 4.59% (inactive)
14 | CC[C@H](CO)Nc1nc(Nc2cccc(-c3ccccn3)c2)c2ncn(C(C)C)c2n1 | -72.2% (active)
15 | CO[C@H]1CC(O[C@@H]2/C(C)=C/C[C@@H]3C[C@@H](C[C@]4(C=C[C@H](C)[C@@H](C5CCCCC5)O4)O3)OC(=O)[C@@H]3C=C(C)[C@@H](O)[C@H]4OC/C(=C\C=C\[C@@H]2C)[C@]43O)O[C@@H](C)C1O[C@H]1C[C@H](OC)[C@@H](O)[C@H](C)O1 (some centres undefined) | -62.7% (inactive)
16 | CCCCc1nc2ccn(CC(=O)N(C)C)c(=O)c2n1Cc1ccc(-c2ccccc2-c2nn[nH]n2)cc1 | 18.6% (inactive) and -0.527% (inactive)
17 | O=C(Nc1cc2cc[nH]c2cn1)c1ccccc1 | -32.1% (inactive)
18 | CC(=O)Nc1nnc(S(N)(=O)=O)s1 | 18.1% (inactive) and 14.1% (inactive)
19 | C[C@@H]1CC2C3CCC4=CC(=O)C=C[C@]4(C)[C@@]3(F)[C@@H](O)C[C@]2(C)[C@H]1C(=O)CO (some centres undefined) | -13.5% (inactive) and -8.09% (inactive)
20 | CCN1CCN(Cc2ccc(Nc3ncc(F)c(-c4cc(F)c5nc(C)n(C(C)C)c5c4)n3)nc2)CC1 | -82.7% (active)
21 | C=CC(=O)N1CCC[C@@H](n2nc(-c3ccc(Oc4ccccc4)cc3)c3c(N)ncnc32)C1 | -76.1% (active)
22 | CC(C)Cn1cnc2c1c(=O)n(C)c(=O)n2C | 12.6% (inactive)
23 | COC(=O)c1cc(OC)c2c(c1-c1c(C(=O)OC)cc(OC)c3c1OCO3)OCO2 | 11.4% (inactive)

Row | Structure (SMILES) | activity change, negative = inhibition
24 | Nc1ncn([C@H]2C[C@H](O)[C@@H](CO)O2)c(=O)n1 | 35.6% (inactive)
25 | Cc1nn(-c2ccccc2)c(C)c1/C=N/N1CCN(Cc2ccccc2)CC1 | 7.74% (inactive) and 0.523% (inactive)
26 | CCOCCn1c(N2CCCN(C)CC2)nc2ccccc21 | 16.4% (inactive)
27 | C[C@@H](NCCc1ccc(O)cc1)[C@@H](O)c1ccc(O)cc1 | 24.4% (inactive)
28 | COC(=O)Nc1nc2ccc(C(=O)c3cccs3)cc2[nH]1 | -78.8% (active) and -71.2% (active)
29 | NC1CCN(c2cccc(Cl)n2)CC1 | 10.9% (inactive) and -8.3% (inactive)
30 | COc1ccc(-c2nc(N3CCOCC3)c3sc(CN(C)c4ncc(C(=O)NO)cn4)cc3n2)cn1 | -89.4% (active)
31 | COC(=O)C1=C(C)NC(C)=C(C(=O)OCCCN2CCC(c3ccccc3)(c3ccccc3)CC2)[C@H]1c1cccc([N+](=O)[O-])c1 | -68.2% (inactive) and -79.8% (active)
32 | CCn1cnc(C(=O)NC)c1C(=O)NC | 4% (inactive)
33 | CC1(C)C(=O)N=C2c3ccccc3C(=O)C(=O)C21 (centres undefined) | -89.1% (active)
34 | COc1ccc2c3c1OC1CC(O)C=CC31CCN(C)C2 (centres undefined) | 4.76% (inactive)
35 | Cc1ccc(-c2nn(C(C)(C)C)c3ncnc(N)c23)cc1 | -88.2% (active) and -83% (active)
36 | CCN(CC)CC1CCN(c2ncc3ncnc(Nc4ccc(F)c(Cl)c4)c3n2)CC1 | -13.4% (inactive) and 3.34% (inactive)
37 | O=c1c2c(c1=O)N(CCP(=O)(O)O)CCCN2 | 4.23% (inactive)
38 | CCN(CC)CCNC(=O)c1ccc(NC(C)=O)cc1 | 6.42% (inactive) and 2.78% (inactive)
39 | O=C(OC1C[C@@H]2CC3C[C@H](C1)N2CC3=O)c1c[nH]c2ccccc12 (some centres undefined) | -0.997% (inactive)
40 | CCn1c2ccccc2c2cc(Nc3ccnc(NCCCN4CCOCC4)n3)ccc21 | -53.7% (inactive)
41 | CN1CC[C@@H](c2c(O)cc(O)c3c(=O)cc(-c4ccccc4Cl)oc23)[C@@H]1CO | -78.4% (active)
42 | CC(C)c1c(O)ccc2c1CCC1C(C)(C)CCC[C@]21C (some centres undefined) | 25.1% (inactive)
43 | COc1ccc(Nc2ncnc3ccc(OC)cc23)cc1 | 3.66% (inactive) and 3.52% (inactive)
44 | C[N+](C)(C)C[C@H](O)CC(=O)O | 9.13% (inactive)
45 | CCC(=O)NC1CCc2cccc(OC)c2C1 (centres undefined) | 4.71% (inactive) and 6.93% (inactive)
46 | Cc1cc(C)c(/C=C2\C(=O)Nc3ccccc32)[nH]1 | 12.4% (inactive) and 24.8% (inactive)

Row | Structure (SMILES) | activity change, negative = inhibition
47 | CCCCCCCCCCCCCCCCCC(=O)OCC(O)CO (centres undefined) | 5.64% (inactive)
48 | C#CC1(OCC(O)CN2CCN(c3ccccc3OC)CC2)CCCCC1 (centres undefined) | 9.69% (inactive)
49 | CN([NH2+][O-])c1cc(O)ccc1O | 11.6% (inactive)
50 | CCC[C@@]1(CCc2ccccc2)CC(=O)C([C@H](CC)c2cccc(NS(=O)(=O)c3ccc(C(F)(F)F)cn3)c2)C(=O)O1 (some centres undefined) | 10.4% (inactive)
51 | CCOC(=O)C(C)Oc1cccc2c(=O)n(CC(=O)Nc3ccc4c(c3)OCCO4)ccc12 (centres undefined) | 14.7% (inactive)
52 | CC(C)CCCCC(=O)NC(CCN)C(=O)NC(C(=O)NC(CCN)C(=O)NC1CCNC(=O)C(C(C)O)NC(=O)C(CCN)NC(=O)C(CCN)NC(=O)[C@H](CC(C)C)NC(=O)[C@@H](CC(C)C)NC(=O)C(CCN)NC1=O)C(C)O (stereo partly drawn) ({Heptanoyl(6-Me)}-[ξDab][ξT][ξDab][ξDab][ξDab][dL]L[ξDab][ξDab][ξT]; lactam 4-C) | 5.64% (inactive)
53 | COC(=O)Nc1nc2ccc(S(=O)c3ccccc3)cc2[nH]1 (centres undefined) | 1.33% (inactive) and 7.44% (inactive) and -54.7% (inactive)
54 | Nc1nc2c(ncn2[C@@H]2O[C@@H](CO)[C@@H](O)[C@H]2O)c(=O)[nH]1 | -3.02% (inactive)
55 | CC(=O)NC[C@H]1CN(c2ccc(N3CCN(C(=O)CO)CC3)c(F)c2)C(=O)O1 | 6.07% (inactive)
56 | Cc1nc2c([nH]1)CCN(C(=O)c1ccc(NC(=O)c3ccccc3-c3ccccc3)cc1)c1ccccc1-2 | 24.9% (inactive)
57 | Cn1cnc2nc(NCCO)nc(NCc3ccccc3)c21 | -3.03% (inactive)
58 | CCOc1ccc(-n2c([C@@H](C)N(Cc3cccnc3)C(=O)Cc3ccc(OC(F)(F)F)cc3)nc3ncccc3c2=O)cc1 | -0.654% (inactive)
59 | Clc1ccc(N/N=C(\c2ccccc2)c2ccccn2)nc1 | 31.4% (inactive)
60 | CC(C)CCCC(C)[C@H]1CCC2C3C(=O)C=C4C[C@@H](O)CC[C@]4(C)C3CC[C@@]21C (some centres undefined) | -7.52% (inactive)
61 | COc1c(C)c2c(c(O)c1C/C=C(\C)CCC(=O)OCCN1CCOCC1)C(=O)OC2 | -75.2% (active) and -92% (active)
62 | CC(=O)OCC(=O)[C@@]1(O)[C@H](C)CC2C3CCC4=CC(=O)C=C[C@]4(C)[C@@]3(F)[C@@H](O)C[C@@]21C (some centres undefined) | -8.27% (inactive)
63 | Nc1nnc(Sc2ncc([N+](=O)[O-])s2)s1 | 9.53% (inactive)
64 | Brc1c(Br)c(Br)c2n[nH]nc2c1Br | 5.07% (inactive) and 22.5% (inactive)
65 | COc1ccc(C(C#N)C(C)C)cc1OC (centres undefined) | 21.3% (inactive)
66 | COC(=O)Nc1nc2ccc(Sc3ccccc3)cc2[nH]1 | -42.3% (inactive) and -3.74% (inactive) and -73.8% (active)
67 | NCCC(O)(P(=O)(O)O)P(=O)(O)O | -2.86% (inactive)
68 | Cc1[nH]nc2ccc(-c3cncc(OC[C@@H](N)Cc4ccccc4)c3)cc12 | -82.2% (active)
69 | CC(C)[C@@H](CS(=O)(=O)C(C)C)N1C(=O)[C@@](C)(CC(=O)O)C[C@H](c2cccc(Cl)c2)[C@H]1c1ccc(Cl)cc1 | 5.9% (inactive)
